Experimental data reported in the supplement of paper PMC9262897, “Low-cost anti-mycobacterial drug discovery using engineered E. coli” (Nature Communications, 2022).
Where a name gives a salt, the structure may show the parent alone. ± gives the standard deviation of the averaged measurements.

Experiments:
Test in all cases: growth (OD600 after 10 h); higher = more growth (less inhibition)
[1] = system: E. coli TESEC Alr+ wild-type control; conditions: compound 0.1 mM; raw OD600 reference: median of DMSO wells 0.241, cell-free background 0.041
Procedure: (§1)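 TESEC Mtb Alr E. coli, or the Alr+ wild-type control, in 384-well plates with Prestwick library compounds at 0.1 mM and 1% DMSO, across arabinose induction levels of 1E3 to 1E7 nM. Growth is read as OD600 after 10 h at 37 °C in triplicate biological replicates.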

E. coli TESEC Mtb Alr [2] = conditions: compound 0.1 mM
Procedure: as §1

E. coli TESEC Mtb Asd = conditions: compound 0.1 mM
Procedure: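 TESEC E. coli strains in which the native enzyme is deleted and replaced by arabinose-inducible Mtb Asd, DapB, CysH or TrpD, each grown in its selective medium. Strains were screened against the Prestwick library at 0.1 mM and 1% DMSO in 384-well format at low and high arabinose induction. Growth is read as OD600 after 10 h in triplicate.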

[3] = system: E. coli TESEC Alr+ wild-type control; conditions: compound 0.1 mM; raw OD600 reference: median of DMSO wells 0.49, cell-free background 0.052
Procedure: (§2)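 TESEC Mtb Alr E. coli (ΔaraC ΔtolC ΔentC Δalr ΔdadX, arabinose-inducible Mtb Alr) or the Alr+ wild-type control strain, grown in defined M9-fructose medium without D-alanine in 96-well plates with Prestwick library compounds at 0.1 mM and 1% DMSO. Low Alr induction is 0.1 µM arabinose and high induction is 10 mM arabinose.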

E. coli TESEC Mtb Alr [4] = conditions: compound 0.1 mM; remark: listed apart in the source
Procedure: as §2

[5] = arabinose 1000 nM, raw OD600 reference: median of DMSO wells 0.294, cell-free background 0.041
[6] = arabinose 10000 nM, raw OD600 reference: median of DMSO wells 0.264, cell-free background 0.041
[7] = arabinose 100000 nM, raw OD600 reference: median of DMSO wells 0.201, cell-free background 0.041
[8] = arabinose 1000000 nM, raw OD600 reference: median of DMSO wells 0.193, cell-free background 0.041
[9] = arabinose 10000000 nM, raw OD600 reference: median of DMSO wells 0.146, cell-free background 0.041
[10] = arabinose induction (level): High, raw OD600 reference: median of DMSO wells 0.331, cell-free background 0.041
[11] = arabinose induction (level): Low, raw OD600 reference: median of DMSO wells 0.417, cell-free background 0.041
[12] = arabinose 100 nM, raw OD600 reference: median of DMSO wells 0.413, cell-free background 0.052
[13] = arabinose 10000000 nM, raw OD600 reference: median of DMSO wells […], cell-free background 0.052

Structure (SMILES)	growth [1]	growth (E. coli TESEC Mtb Alr [2]; [5])	growth (E. coli TESEC Mtb Alr [2]; [6])	growth (E. coli TESEC Mtb Alr [2]; [7])	growth (E. coli TESEC Mtb Alr [2]; [8])	growth (E. coli TESEC Mtb Alr [2]; [9])	growth (E. coli TESEC Mtb Asd; [10])	growth (E. coli TESEC Mtb Asd; [11])	growth [3]	growth (E. coli TESEC Mtb Alr [4]; [12])	growth (E. coli TESEC Mtb Alr [4]; [13])
Nc1ccc(/N=N/c2ccccc2)c(N)n1 [Phenazopyridine hydrochloride]	0.152 ± 0.0064	0.172 ± 0.0075	0.251 ± 0.0051	0.144 ± 0.0084	0.184 ± 0.0075	0.16 ± 0.009	0.255 ± 0.039	0.22 ± 0.016	0.405 ± 0.014	0.414 ± 0.0063	0.301 ± 0.021
CCCCC[C@H](O)/C=C/[C@H]1[C@H](O)CC(=O)[C@@H]1CCCCCCC(=O)O [Alprostadil]	0.215 ± 0.0055	0.284 ± 0.0052	0.23 ± 0.0057	0.176 ± 0.0091	0.163 ± 0.0042	0.126 ± 0.0061	0.243 ± 0.046	0.279 ± 0.082	0.503 ± 0.07	0.364 ± 0.018	0.299 ± 0.017
CN1CCN2c3ccccc3Cc3ccccc3C2C1 (stereo not drawn) [Mianserine hydrochloride]	0.179 ± 0.0089	0.198 ± 0.013	0.283 ± 0.017	0.211 ± 0.014	0.142 ± 0.011	0.17 ± 0.0078	0.222 ± 0.042	0.303 ± 0.04	0.4446 ± 0.0027	0.424 ± 0.0035	0.318 ± 0.015
COc1c(N2C[C@@H]3CCCN[C@@H]3C2)c(F)cc2c(=O)c(C(=O)O)cn(C3CC3)c12 [Moxifloxacin]	0.04227 ± 0.00025	0.04077 ± 0.00035	0.0401 ± 0.0003	0.0415 ± 0.0005	0.04013 ± 0.00012	0.0446 ± 0.0054	0.0511 ± 0.0029	0.052 ± 0.0016	0.0539 ± 0.0014	0.05287 ± 0.00031	0.0516 ± 0.0013
c1ccc([C@H]2CN3CCSC3=N2)cc1 [Levamisole hydrochloride]	0.253 ± 0.0028	0.286 ± 0.0062	0.279 ± 0.005	0.209 ± 0.017	0.186 ± 0.0053	0.142 ± 0.0042	0.364 ± 0.033	0.428 ± 0.026	0.511 ± 0.054	0.413 ± 0.0046	0.353 ± 0.019
COC(=O)CCc1ccc(OCC(O)CNC(C)C)cc1 (stereo not drawn) [Esmolol hydrochloride]	0.234 ± 0.014	0.295 ± 0.018	0.2542 ± 0.00042	0.218 ± 0.0079	0.195 ± 0.0068	0.129 ± 0.0016	0.242 ± 0.013	0.432 ± 0.022	0.431 ± 0.019	0.405 ± 0.015	0.388 ± 0.021
CCC(Cc1c(I)cc(I)c(N)c1I)C(=O)O (stereo not drawn) [Iopanoic acid]	0.0835 ± 0.0044	0.0987 ± 0.0055	0.0635 ± 0.0046	0.097 ± 0.003	0.0566 ± 0.001	0.0777 ± 0.0027	0.114 ± 0.0023	0.0943 ± 0.0055	0.263 ± 0.0034	0.339 ± 0.018	0.0809 ± 0.0061
Cc1cc(=O)oc2cc(O)ccc12 [Hymecromone]	0.227 ± 0.0065	0.286 ± 0.024	0.25 ± 0.0054	0.177 ± 0.012	0.182 ± 0.0058	0.148 ± 0.0076	0.317 ± 0.033	0.411 ± 0.013	0.631 ± 0.01	0.406 ± 0.017	0.355 ± 0.0061
CCCCOc1ccc(OCCCN2CCOCC2)cc1 [Pramoxine hydrochloride]	0.199 ± 0.0084	0.268 ± 0.018	0.263 ± 0.011	0.195 ± 0.013	0.146 ± 0.0024	0.163 ± 0.0035	0.362 ± 0.03	0.403 ± 0.022	0.425 ± 0.028	0.408 ± 0.0076	0.332 ± 0.011
CCOC(=O)C(C)(C)Oc1ccc(Cl)cc1 [Clofibrate]	0.237 ± 0.0033	0.287 ± 0.0062	0.268 ± 0.0049	0.19 ± 0.013	0.194 ± 0.0078	0.137 ± 0.0052	0.279 ± 0.041	0.415 ± 0.043	0.609 ± 0.065	0.4111 ± 0.0031	0.325 ± 0.0033
CC(C)c1c(C(=O)Nc2ccccc2)c(-c2ccccc2)c(-c2ccc(F)cc2)n1CC[C@@H](O)C[C@@H](O)CC(=O)O [Atorvastatin]	0.12 ± 0.0024	0.177 ± 0.0077	0.108 ± 0.0075	0.168 ± 0.0033	0.0909 ± 0.0015	0.136 ± 0.0052	0.169 ± 0.018	0.169 ± 0.018	0.217 ± 0.011	0.352 ± 0.058	0.175 ± 0.037
C[C@]12C=CC(=O)C=C1CC[C@H]1[C@@H]3C[C@@H](O)[C@](O)(C(=O)CO)[C@@]3(C)C[C@H](O)[C@@]12F [Triamcinolone]	0.222 ± 0.0077	0.256 ± 0.033	0.266 ± 0.0064	0.157 ± 0.014	0.142 ± 0.0088	0.127 ± 0.0023	0.222 ± 0.011	0.452 ± 0.014	0.451 ± 0.037	0.4315 ± 0.0037	0.306 ± 0.03
CC(=O)OCC(=O)[C@@]1(O)CC[C@H]2[C@@H]3CCC4=CC(=O)CC[C@]4(C)[C@H]3[C@@H](O)C[C@@]21C [Cortisol acetate]	0.234 ± 0.0044	0.297 ± 0.016	0.237 ± 0.0043	0.184 ± 0.018	0.151 ± 0.0056	0.141 ± 0.0061	0.366 ± 0.052	0.506 ± 0.028	0.517 ± 0.032	0.399 ± 0.014	0.289 ± 0.011
O=C(Nc1ccccc1)OCC(CN1CCCCC1)OC(=O)Nc1ccccc1 (stereo not drawn) [Diperodon hydrochloride]	0.193 ± 0.0045	0.249 ± 0.0066	0.259 ± 0.0044	0.231 ± 0.037	0.0876 ± 0.0038	0.154 ± 0.0081	0.235 ± 0.019	0.345 ± 0.065	0.405 ± 0.02	0.426 ± 0.0081	0.243 ± 0.028
C=CC(N)CCC(=O)O (stereo not drawn) [Vigabatrin]	0.239 ± 0.005	0.279 ± 0.014	0.278 ± 0.0034	0.213 ± 0.013	0.191 ± 0.0036	0.148 ± 0.0044	0.313 ± 0.06	0.389 ± 0.089	0.586 ± 0.13	0.411 ± 0.014	0.361 ± 0.046
CN1CCOC(c2ccccc2)c2ccccc2C1 (stereo not drawn) [Nefopam hydrochloride]	0.218 ± 0.0081	0.294 ± 0.0068	0.263 ± 0.003	0.185 ± 0.012	0.157 ± 0.0087	0.157 ± 0.0035	0.187 ± 0.03	0.401 ± 0.045	0.543 ± 0.081	0.413 ± 0.014	0.327 ± 0.021
CC(=O)Oc1cc(C(F)(F)F)ccc1C(=O)O [Triflusal]	0.224 ± 0.0053	0.275 ± 0.0064	0.259 ± 0.0086	0.186 ± 0.019	0.177 ± 0.0042	0.14 ± 0.004	0.218 ± 0.009	0.367 ± 0.082	0.555 ± 0.033	0.376 ± 0.011	0.315 ± 0.011
c1ccc(CC2=NCCN2)cc1 [Tolazoline hydrochloride]	0.2459 ± 0.0022	0.301 ± 0.018	0.253 ± 0.0071	0.191 ± 0.0077	0.172 ± 0.0039	0.149 ± 0.0054	0.264 ± 0.08	0.435 ± 0.036	0.493 ± 0.064	0.413 ± 0.007	0.364 ± 0.012
